Screens (PubChem)
VLA-4 inh – inhibition in a human VLA-4 binding assay; actives 0.2% (n = 330,000); VLA-4 expressing cells, ligand binding flow cytometry; P13612; inhibition, % (about 7 µM as worked out from the volumes in the protocol); AID 2557; in the data active means inhibition above about 50%
GRK2 inh – inhibitors of human GRK2 displacing RNA aptamer; inhibition of aptamer binding, % at 10 µM; actives 0.59% (n = 330,000); AID 488847; P25098; bead flow cytometry, FAM-aptamer displacement from GRK2;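 active means inhibition of aptamer binding above 40%, roughly 3 SD of noise, on plates passing a quality check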;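 further: median bead fluorescence of bound FAM aptamer so fluorescent compounds give negative values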
Bfl-1 A1 inh – inhibitors of the anti-apoptotic protein A1, read as caspase activation; MEF A1-2A-BIM cells, Caspase-Glo 3/7 luminescence, 3 h; percent of clofoctol response, vehicle zero; caspase activation, % (concentration not given with the values); actives 0.066% (n = 330,000); AID 2462;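 active means over half of replicate activation scores above 10%, or exactly half above 10 with the replicate mean above 10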
NTR1 ag – agonists of human neurotensin receptor NTR1; activation, % at 20 µM; actives 0.17% (n = 330,000); NTR1-U2OS beta-arrestin-GFP spot imaging, agonist mode; P30989; AID 493036;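 active means activation at or above 40% of the spot to cytoplasm intensity ratio, with at least 20 cells analyzed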;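 further: 0% = DMSO without peptide and 100% = 100 nM NTR1 peptide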
Beta2AR agonist – activates human beta-2 adrenergic receptor causing internalization; P07550; Am2.2-beta2AR cells, FAP receptor internalization, flow cytometry; response, % (concentration not given with the values); actives 0.43% (n = 340,000); AID 504454;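 active means response above a set limit, near 3 SD of response in nonfluorescent compounds, cut at about 42% in these data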
B2AR ag CP1 – human beta-2 adrenergic receptor agonism, cherry pick | shares compounds with Beta2AR agonist | Am2.2-beta2AR cells, FAP surface receptor, flow cytometry; hits give low values | percent response (surface receptor), % at 10 µM | actives 25% (n = 1,100) | AID 540358;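 active means surface receptor percent response at or below 58%, roughly 3 SD from nonfluorescent compounds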
B2AR FAP counter – fluorescence artifact in beta-2AR agonist FAP counterscreen; shares compounds with Beta2AR agonist; Am2.2 cells, FAP fluorogen flow cytometry; hits give low values; calls only at 10 µM; 1,100 tested, under 10 active; AID 588765;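 active means percent response below a set limit in fluorescence channel 1 and below 50% in channel 8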
* hit, by the source's call; i = inactive; · = not tested or not shown. Compounds with a hit are over-represented: about 1.3% of the library has one in this group of screens.

SMILES	VLA-4 inh	GRK2 inh	Bfl-1 A1 inh	NTR1 ag	Beta2AR agonist	B2AR ag CP1	B2AR FAP counter
Clc1cccc(C2Nc3cccc4cccc(c34)N2)c1Cl	4	0	0	3	6	94	i
CCN1CCN(Cc2nnc(-c3ccccc3)o2)CC1	10	4	1	-1	4	·	·
Cc1ccc(NC(=O)CCC(=O)c2cccs2)cc1F	3	0	1	-1	4	·	·
COc1ccc(CN(CC(O)COCc2ccccc2)S(=O)(=O)c2ccccc2Br)cc1 (stereo unspecified)	·	0	·	2	12	·	·
CCN(CC)c1ccc(-c2nn3c(-c4ccccc4OC)nnc3s2)cc1	23	4	2	26	42*	81	i
c1ccc(OCCCCn2cnc3ccccc32)cc1	10	1	0	0	45*	100	i
c1cncc(CNc2nc(-c3cccnc3)nc3ccccc23)c1	2	4	-1	2	-14	166	i
O=C(Nc1ccccc1)c1ccccc1CCc1ccccc1	9	3	1	1	32	46*	i
Cc1ccc(Sc2ncccc2COC(=O)Nc2c(C)cccc2C)cc1	-2	0	1	3	63*	118	i
COc1ccc(OCCn2c(=N)n(CCO)c3ccccc32)cc1	7	0	0	-2	-3	·	·
CCOc1ccc(CNC(=O)C2CCN(c3nnc(C)c4c(C)n(-c5ccc(C)cc5)nc34)CC2)cc1	-5	0	0	11	55*	95	i
O=C(O)c1cn2c3c(ccc(Cl)c3c1=O)OCC2	6	0	1	2	-3	·	·
CC1Sc2ccc(S(=O)(=O)CCC(=O)N3CCCC3)cc2NC1=O (stereo unspecified)	1	0	0	-1	-4	·	·
N#Cc1cc(-c2ccccc2)nnc1Oc1ccccc1Cl	4	3	0	7	57*	18*	i
c1ccc(-c2cc3cc4c(cc3cn2)OCO4)cc1	-11	4	-13	-1	-8	·	·
COc1ccccc1CNC(=O)c1sccc1-c1ccccc1	-4	0	0	2	1	·	·
O=C(C[n+]1cccc(NC(=O)c2ccccc2)c1)c1ccc(NC(=O)c2ccccc2)cc1	-3	0	0	-2	72*	47*	i
CCn1cc2nc(SCC(=O)Nc3ccccc3F)n(Cc3ccccc3)c(=O)c2n1	-3	2	1	0	-11	·	·
CCCOc1ccc(NC(=O)CC2C(=O)N(CC)C(=S)N2CCNC(C)=O)cc1 (stereo unspecified)	6	0	1	2	-8	·	·
CC(C)(C)c1cc(C(=O)N/N=C/c2ccc(F)cc2)n(-c2ccccc2)n1	6	0	0	3	17	·	·
COC(=O)c1cc([N+](=O)[O-])c(-n2cncn2)c([N+](=O)[O-])c1	·	·	·	·	50*	34*	i
CC(=O)Nc1cc(S(=O)(=O)Nc2ccccc2)c(C)cc1C	24	0	0	-1	47*	115	i
CC(=O)Nc1ccc(S(=O)(=O)N2CCCCC2c2cccnc2)cc1 (stereo unspecified)	14	0	0	0	-8	21*	i
COc1ccc(S(=O)(=O)N2CCCCCC2)cc1C(=O)N(C)Cc1ccc(OC)c(OC)c1OC	10	0	-1	2	51*	108	i
CC(=O)c1cccc(Nc2cc(C)nc3ccccc23)c1	-3	0	0	3	-12	·	·
CC(=O)Nc1cccc(C(=O)/C=C/c2ccc(N(C)C)cc2)c1	-70	1	-1	-4	3	·	·
COc1ccccc1NS(=O)(=O)c1cccc(NC(=O)c2nc3nc(C)cc(C)n3n2)c1	21	0	-1	1	-2	136	i
